SSB-PriA inh – K. pneumoniae PriA-SSBct interaction inhibition; 0.6% of 430,000 active; AID 1272365; AlphaScreen SSBct-PriA binding, biotinylated peptide; inhibition, % at 33 µM; in the data active = inhibition mostly above about 37%, no sharp cut-off; inactive = mostly below about 20%;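 also: plate controls were negative control peptide for no effect and reference peptide for full effect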
PrP UTR inh – inhibition of PrP 5' UTR reporter expression. inhibition, % (no concentration beside the values). AID 488862. cell-based PrP 5' UTR mRNA reporter, plate reader. 0.35% of 340,000 active; in the data active = inhibition above about 52%; also: 0 = median of the neutral control wells
PfHsp40 yeast – restores yeast growth despite PfHsp40 toxicity. S. cerevisiae expressing PfHsp40, growth rescue, ATP luminescence. growth rescue, % at 12.5 µM. 0.68% of 340,000 active; in the data active = growth rescue above about 28%, passing the limit was not always enough;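 also: yeast W303a lacking pdr1 and pdr3 grown in galactose medium; growth measured after three days at 30 °C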
RecA intein inh – Mtb RecA intein splicing inhibition; P9WHJ3; cell-free RecA intein splicing, fluorescence; inhibition, % (no concentration beside the values); 0.75% of 290,000 active; AID 2221; in the data active = inhibition above about 30%;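 also: 0% = vehicle wells and 100% = reference inhibitor control wells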
Target sequence (P9WHJ3 whole entry, looked up): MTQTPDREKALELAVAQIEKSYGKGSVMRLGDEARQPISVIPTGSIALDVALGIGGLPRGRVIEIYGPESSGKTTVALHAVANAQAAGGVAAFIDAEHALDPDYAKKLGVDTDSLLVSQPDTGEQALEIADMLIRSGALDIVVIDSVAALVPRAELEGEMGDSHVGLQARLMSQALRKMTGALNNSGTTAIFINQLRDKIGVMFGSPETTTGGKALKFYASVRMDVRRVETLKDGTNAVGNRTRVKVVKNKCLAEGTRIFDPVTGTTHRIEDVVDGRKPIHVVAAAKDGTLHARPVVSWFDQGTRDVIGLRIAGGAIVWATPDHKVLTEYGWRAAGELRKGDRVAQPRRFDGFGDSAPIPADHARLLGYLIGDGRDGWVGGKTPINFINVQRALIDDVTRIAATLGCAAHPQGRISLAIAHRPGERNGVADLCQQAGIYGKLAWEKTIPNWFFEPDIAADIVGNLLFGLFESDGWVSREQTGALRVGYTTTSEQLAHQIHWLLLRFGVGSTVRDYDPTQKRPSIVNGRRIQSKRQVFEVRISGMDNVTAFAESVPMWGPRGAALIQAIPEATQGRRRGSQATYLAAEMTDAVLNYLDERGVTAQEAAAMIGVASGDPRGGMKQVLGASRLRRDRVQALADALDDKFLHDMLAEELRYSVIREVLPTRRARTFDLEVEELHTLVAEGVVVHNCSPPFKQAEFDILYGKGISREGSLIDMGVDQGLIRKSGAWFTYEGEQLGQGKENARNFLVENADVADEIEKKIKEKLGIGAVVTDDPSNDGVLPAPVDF
PrPC surface inh – inhibitors of human cell surface prion protein PrPC. TR-FRET read-out. inhibition, % at 13.8 µM. P04156. 0.43% of 370,000 active; in the data active = inhibition above about 24%; also: 0% = median of the test wells and 100% = reference compound wells
BJeLR lethal – BJeLR cell viability loss. BJeLR (HRASV12) viability, CellTiter-Glo ATP luminescence, 48 h. inhibition, % (test concentration not listed). 0.17% of 300,000 active; in the data active = inhibition above about 50%
GFP chromo cs – counter-screen: blocks GFP chromophore formation; shares compounds with RecA intein inh; cell-free GFP chromophore formation, fluorescence; EC50, µM; 83% of 2,100 active; AID 434968; call rule not given here
Starred values were filed as active, the others as inactive. Shown are actives, neighbours in structure and some others; about 1.9% of the full set was active somewhere.

`Cc1csc(CN2CCN(C(=O)c3cccc4ccccc34)CC2)n1` gave SSB-PriA inh 2.
Screening CC(=O)Nc1ccc(S(=O)(=O)NC2=C(N3CCN(c4ccc(F)cc4)CC3)C(=O)c3ccccc3C2=O)cc1 returned SSB-PriA inh 73, PrP UTR inh -35, PfHsp40 yeast 0, RecA intein inh 45*, PrPC surface inh -47, BJeLR lethal 19 and GFP chromo cs 26*.
Oc1cccc(/C=N/NC(=S)NCCN2CCOCC2)c1O was read as PrP UTR inh -18, PfHsp40 yeast -1, RecA intein inh -38, PrPC surface inh -4 and BJeLR lethal -7.
For CCc1cccc(CC)c1NC(=O)/C(C#N)=C/c1ccccc1C(F)(F)F the results were SSB-PriA inh 9, PrP UTR inh -15, PfHsp40 yeast 1, RecA intein inh 31*, PrPC surface inh 13, BJeLR lethal 1 and GFP chromo cs 32*.
CCOc1cc(C(c2c(C)[nH][nH]c2=O)c2c(C)[nH][nH]c2=O)ccc1O was read as SSB-PriA inh -9, PrP UTR inh -18, PfHsp40 yeast -1, RecA intein inh 96*, PrPC surface inh 2, BJeLR lethal -7 and GFP chromo cs 1.1*.
Screening Nc1ccccc1S(=O)(=O)NC1=NCCCCC1 returned SSB-PriA inh -8, PrP UTR inh -9, PfHsp40 yeast 1, RecA intein inh 30*, PrPC surface inh -2, BJeLR lethal 8 and GFP chromo cs >38.
For O=C1c2ccccc2C(=O)c2[nH]cnc21 the results were SSB-PriA inh 2, PrP UTR inh -21, PfHsp40 yeast -1, RecA intein inh 24, PrPC surface inh -45 and BJeLR lethal 0.
`CCOc1ccc2cccc(NC(=O)c3ccc(Cl)s3)c2n1` gave SSB-PriA inh -13.
`CCOC(=O)C1=C(c2ccccc2)NC(N)=NC1c1ccc(OCc2ccc(Cl)cc2)c(OC)c1` (stereo unspecified) gave SSB-PriA inh 32, PrP UTR inh -26, PfHsp40 yeast 0, RecA intein inh 49*, PrPC surface inh 11, BJeLR lethal 7 and GFP chromo cs >12.
For CC1(C)COc2ccc(NC(=O)Cc3ccc(-c4ccccc4)cc3)cc2NC1=O the results were SSB-PriA inh 27.
Screening Cc1cc(C)c(C(CC(=O)c2cccs2)C(C#N)C#N)c(C)c1 (stereo unspecified) returned SSB-PriA inh 8, PrP UTR inh -17, PfHsp40 yeast 0, RecA intein inh 83*, PrPC surface inh -6, BJeLR lethal -16 and GFP chromo cs 8.6*.
Cc1ccc(COc2ccc(Br)cc2C=NO)cc1 was read as SSB-PriA inh -5.
For O=[N+]([O-])c1cc(Br)c(Nc2ccccc2)c([N+](=O)[O-])c1 the results were SSB-PriA inh -5, PrP UTR inh -14, PfHsp40 yeast 67*, RecA intein inh 64*, PrPC surface inh -40, BJeLR lethal 60* and GFP chromo cs 20*.
NS(=O)(=O)c1ccc(N=Cc2c(O)c3ccccc3oc2=O)cc1 was read as SSB-PriA inh -25, PrP UTR inh -28, PfHsp40 yeast 1, RecA intein inh 37*, PrPC surface inh 5, BJeLR lethal -6 and GFP chromo cs >38.
O=c1[nH]cnc2c1nnn2-c1cccc(Cl)c1 was read as SSB-PriA inh 25.
Screening Cc1cc(C)nc(N2N=C(C(C)(C)C)CC2=O)n1 returned SSB-PriA inh -20, PrP UTR inh -9, PfHsp40 yeast -2, RecA intein inh 40*, PrPC surface inh -6, BJeLR lethal -8 and GFP chromo cs 34*.
